Compound activity (PubChem)
HTT cytoprotect: protects HTT-Q103 PC12 cells, measured by ATP; 0.14% of 230,000 active; Potency, µM (series often up to 56.4 µM), for the others: cytoprotection (ATP increase), most hits filed as activators; PC12 HTT-Q103 induced, cytoprotection, ATP luminescence, 40 h; also: % of control where 0% means no effect; nearly all actives have a fitted effect of over 45% in size
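Stable PC12 Q103-GFP cells in serum-supplemented, phenol red-free DMEM; induction by tebufenozide at 100 nM final; compound dose series; cell viability quantified luminescently from ATP.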
HPGD inh: blocks human HPGD enzyme activity | purified HPGD, NADH fluorescence kinetic, PGE2 substrate | Potency, µM, for the others: at the top dose activity change, negative = inhibition, usual class: inhibitors | 4.3% of 150,000 active; active = well fitted inhibition curve with a large enough effect, not every such curve was filed as active; inconclusive = small, poorly fitted or top-dose-only effect, or another doubt; inactive = no such curve, though single readings can be large or run the other way; also: % is scaled to controls: 0 for no effect and ±100 for the full control effect
Target sequence (P15428 whole entry, looked up): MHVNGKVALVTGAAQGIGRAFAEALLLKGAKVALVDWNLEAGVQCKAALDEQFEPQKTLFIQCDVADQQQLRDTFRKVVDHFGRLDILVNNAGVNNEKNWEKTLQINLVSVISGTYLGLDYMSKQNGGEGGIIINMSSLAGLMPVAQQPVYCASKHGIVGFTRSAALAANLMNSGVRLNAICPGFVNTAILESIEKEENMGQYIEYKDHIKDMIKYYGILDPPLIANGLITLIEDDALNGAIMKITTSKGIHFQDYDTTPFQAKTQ
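20 nM HPGD preincubated 15 min at room temperature with compound in 50 mM Tris-HCl pH 8, 0.01% Tween 20. Started with 1 mM NAD+ and 30 uM prostaglandin E2; NADH fluorescence (360/450 nm) read 5 times over 30-s intervals, last minus first.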
LMNA splice mod: LMNA splicing modulation; AID 1487; Potency, µM (titrated, usually from 46.1 µM), for the others: top-dose ratio change, negative = inhibition, hits mostly inhibitors; HeLa LMNA splicing GFP/RFP minigene ratio, 48 h; 0.01% of 200,000 active; active = well fitted inhibition curve with a large enough effect in the signal ratio, with a control signal flat, not every such curve was filed as active; inconclusive = small, poorly fitted or top-dose-only effect, or effect the other way, or a change in a side signal; the % refers to the signal ratio; also: % is scaled to controls: 0 for no effect and ±100 for the full control effect
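S3 HeLa cells stably expressing lamin A-EGFP splicing minigene plus DsRed2, 600 cells/well, 48 h compound exposure at 37C. Laser-scanning cytometry; analysed as GFP (500-530 nm)/RFP (575-640 nm) total intensity ratio; 0.5% DMSO vehicle.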
ALDH1A1 block: blocks purified human ALDH1A1 activity | Purified ALDH1A1, NADH fluorescence, propionaldehyde substrate | Potency, µM (doses to about 75.3 µM), for inactives: at the highest dose activity, negative = inhibition, most hits filed as inhibitors | 7.3% of 220,000 active | AID 1030; active = well fitted inhibition curve with a large enough effect, not every such curve was filed as active; inconclusive = small, poorly fitted or top-dose-only effect, or another doubt; inactive = no such curve, though single readings can be large or run the other way;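 also: plate controls were no enzyme wells and a reference inhibitor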
Target sequence (P00352 whole entry, looked up): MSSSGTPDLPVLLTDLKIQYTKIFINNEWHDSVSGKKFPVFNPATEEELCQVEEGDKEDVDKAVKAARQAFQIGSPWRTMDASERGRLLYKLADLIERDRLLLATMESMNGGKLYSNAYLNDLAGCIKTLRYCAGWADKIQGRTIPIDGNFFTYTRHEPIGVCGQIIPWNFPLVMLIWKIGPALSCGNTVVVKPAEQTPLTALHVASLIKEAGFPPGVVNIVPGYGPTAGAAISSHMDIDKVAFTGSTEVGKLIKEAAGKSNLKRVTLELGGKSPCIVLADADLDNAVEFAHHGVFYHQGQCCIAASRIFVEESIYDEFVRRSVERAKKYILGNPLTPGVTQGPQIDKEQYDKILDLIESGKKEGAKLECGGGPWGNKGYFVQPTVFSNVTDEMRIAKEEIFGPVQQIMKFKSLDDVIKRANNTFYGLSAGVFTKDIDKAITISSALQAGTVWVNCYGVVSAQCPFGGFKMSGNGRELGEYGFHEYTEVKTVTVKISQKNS
KinaseGlo FLuc: blocks Kinase-Glo luciferase, a counter-screen artifact; Q27757; Kinase-Glo luciferase, ATP luminescence, 8 min; Potency, µM (top dose mostly 38.3 µM), inactives show top-dose activity change, negative = inhibition, usual class: inhibitors; 0.28% of 200,000 active; AID 1379; also: % is scaled to controls: 0 for no effect and ±100 for the full control effect; nearly all actives have a fitted effect of over 60% in size
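Substrate mix (final 50 mM imidazole pH 7.2, 50 mM KCl, 7 mM MgCl2, 10 uM ATP, 0.01% Tween 20, 0.05% BSA) plus pin-tool compound, then Kinase-Glo detection mix; 8 min ambient, luminescence read.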
HttQ103 aggreg: inhibitors of mutant huntingtin aggregate formation in PC12 cells; PC12 HttQ103-GFP aggregates, Acumen cytometry, 40 h; AID 1688; 1.1% of 220,000 active; Potency, µM (titrated, usually from 46.1 µM), inactives show at the top dose activity change, negative = inhibition, actives largely listed as inhibitors; also: % is scaled to controls: 0 for no effect and ±100 for the full control effect; nearly all actives have a fitted effect of over 60% in size
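PC12 cells stably carrying ecdysone-inducible HTT exon 1 Q103–GFP were induced with tebufenozide (100 nM final) and treated with library compounds in titration. GFP aggregates in lysates were counted by laser scanning cytometry.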
The depositor's hits bear a star; ? = inconclusive; · = no result shown; ! = not confirmed by another sample; [ ] = remark or other dose. An excerpt weighted towards active compounds, which were near 9% of everything screened. Unless noted, calls follow the shape of the dose curve; as a rule, active = well fitted curve in the direction sought with a large enough effect; inconclusive = small, poorly fitted or top-dose-only effect, or another doubt; inactive = no such curve, though single readings can be large; an effect the other way counts as inactive or inconclusive. Potency is read from the fitted curve at half-maximal effect.

SMILES	HTT cytoprotect	HPGD inh	LMNA splice mod	ALDH1A1 block	KinaseGlo FLuc	HttQ103 aggreg
CN1CCN(c2ccc(N)cc2)CC1	22%	-13%	-11%	32µM*	-14%	12%
CCCCn1c(O)c(C=NCCCn2ccnc2)c(=O)[nH]c1=O	-24%	-14%	5%	18µM*	-1%	23%
COC[C@H]1OC(=O)c2coc3c2[C@@]1(C)C1=C(C3=O)[C@H]2CCC(=O)[C@@]2(C)C[C@H]1OC(C)=O	-42%	32µM*	·	28µM*	-16%	·
CC1=C2C3OC(=O)[C@H](C)[C@H]3CC[C@@]2(C)C=CC1=O (stereo partly drawn)	-6%[1.9 µM]	2%	·	5%	1%	·
Nc1ncc([N+](=O)[O-])s1	7%	?	·	25µM*	·	·
C[C@H](N)c1cccc(Cl)c1Cl	-8%[1.9 µM]	·	·	·	·	·
COc1ccc(C2=NCC(=O)N(CC(=O)NCc3ccco3)c3sc4c(c32)CCCC4)cc1	-5%	-6%	?	16µM*	-4%	2%
S=c1[nH]nc(C2CC2)n1Cc1ccccc1	-6%	·	-11%[46 µM]	14µM*	-1%	23%
COCc1cc(C)c(C#N)c(=S)[nH]1	-14%	?	-1%	?	-2%	1%
COc1c2ccoc2cc2oc(=O)ccc12	0%[1.9 µM]	-1%	·	20µM*	0%	·
CCOc1ccccc1OCCCCN1CCCC1	4%	-8%	-2%	22µM*	-1%	-17%
CN1CC(C(=O)c2ccccc2)C(C(=O)c2ccccc2)C1 (stereo not drawn)	-18%	-21%	-12%	-5%	-2%	-1%
CCN(CC)S(=O)(=O)c1cccc(N=Nc2c(O)n(CC)c(=S)n(CC)c2=O)c1	-1%[10 µM]	·	·	·	·	9%[9.22 µM]
O=C1CCCCC1CN1CCCCC1 (stereo not drawn)	19%	·	·	·	·	7%
Cc1c(O)c(O)cc2c1CC=C1[C@]3(C)CC[C@]4(C)CC[C@@](C)(C(=O)O)CC4[C@]3(C)CC[C@]12C (stereo partly drawn)	·	18µM*	?	-5%	-2%	·
CC#CP(=O)(OC)C(O)(CF)c1ccccc1 (stereo not drawn)	·	-17%	2%	5%	2%	-11%
COc1cc(/C=C2\C(=O)NC(=O)N(CCc3ccc(F)cc3)C2=O)ccc1O	6%[10 µM]	13µM*	0%	13µM*	1%	9%
Cc1ccc(-n2c(O)c(C=Nc3ccc(S(=O)(=O)N(C)C)cc3)c(=O)[nH]c2=O)cc1	23%[10 µM]	-14%	0%	-7%	-4%	10%
CC(O)C(C)OC(=O)[C@@H]1C[C@@H]2c3cccc4c3c(cn4C(C)C)C[C@H]2N(C)C1 (stereo partly drawn)	-44%	-16%	-22%	1.8µM*!	-3%	·
Nc1c(Br)cc([N+](=O)[O-])cc1[N+](=O)[O-]	-46%	-2%	·	25µM*	·	·
CC1=CC(=O)c2c(O)cccc2C1=O	-18%[1.9 µM]	25µM*!	·	16µM*	-1%	·
Cc1ccc2c(c1)C1CN(C)CCC1N2C(=O)c1cccs1 (stereo not drawn)	-2%[10 µM]	·	·	·	·	2%[9.22 µM]
CC(C)(C)c1cc(O)ccc1O	32µM*!	-2%	?	3.5µM*	-3%[7.66 µM]	?
CCOC(=O)CSCCOc1ccc(C=C2C(=O)NC(=O)NC2=O)cc1OC	-30%	·	?	13µM*	-4%	11%
Cn1c(=O)oc2cc(S(=O)(=O)N3CCOCC3)ccc21	-11%	-2%	?	9%	0%	7%
SMILES	HTT cytoprotect	HPGD inh	LMNA splice mod	ALDH1A1 block	KinaseGlo FLuc	HttQ103 aggreg
COc1ccc(NC(=O)c2cc([N+](=O)[O-])ccc2N2CCNCC2)cc1	·	·	-3%[46 µM]	8.9µM*	-1%	·
CCN(CC)C(=O)c1ccc(NC(=O)CCCSc2ccccc2)cc1	-29%	·	·	-6%	-2%	15%
OCCCCO	-1%	-8%	·	-3%	·	·
O=C(COc1ccc(S(=O)(=O)N2CCOCC2)cc1)N1CCN(Cc2ccc3c(c2)OCO3)CC1	17%[10 µM]	-3%	?	4%	-4%	?
CCN1C(=O)C(=Cc2ccc(C)s2)C(=O)N(CC)C1=S	·	8.9µM*	?	7.1µM*	-9%	-10%
O=C(O)c1cc(N=Nc2ccc([As](=O)(O)O)cc2)ccc1O	-8%[10 µM]	-12%	·	2%[13.5 µM]	0%[7.66 µM]	·
O=C1NC(=O)N(Cc2cccs2)C(=O)/C1=C/c1ccc(N2CCOCC2)cc1	-41%	·	-6%[46 µM]	7.1µM*	7%	0%
CCCC(=O)Cl	-3%	-2%	·	4%	·	·
Cc1cc(C(=O)N2CCC3(CC2)OCCO3)cs1	-7%[0.074 µM]	?	-6%	-13%	0%	0%
O=C1C(Cl)=C(Cl)C(=O)C(Cl)=C1Cl	-301%	0.89µM*	·	0.4µM*	-13%	·
O=C1NC(=O)C(=Cc2ccc(-c3ccccc3[N+](=O)[O-])o2)C(=O)N1	-4%[10 µM]	·	·	·	·	-14%[9.22 µM]
CN(CCCCC(=O)/C=N/O)Cc1ccccc1 (tested in a mixture with another compound)	3%	-2%	23%	17%	2%	-8%
CN1C(=O)N(C)C(=O)C2(Cc3ccccc3N3CCOCC32)C1=O (stereo not drawn)	-7%[0.074 µM]	-12%	-18%	20µM*	-2%	6%
CC(C)CCNC(=O)c1cc(C(=O)c2cc(Br)ccc2O)cn(CCC(C)C)c1=O	-30%	·	·	-4%	-2%	5%
N#CS.N=C=S.N=C=S.[Cu].[NH2-].[NH2-].[NH2-].[NH2-].c1ccc2ncccc2c1	-9%[10 µM]	-3%	·	3.5µM*	-2%[7.66 µM]	·
C=CCN1C(=O)NC(=O)/C(=C/c2ccc(N(C)C)c(Br)c2)C1=O	-5%	·	?	13µM*	-3%	?
CN(CCOc1ccc(C=C2C(=O)NC(=O)NC2=O)cc1)c1ccccn1	·	·	·	?	-2%	?
O=Cc1cn(Cc2ccc([N+](=O)[O-])cc2)c2ccccc12	-7%[10 µM]	-17%	?	2.2µM*	2%	3%
